Cruzain inh noDet: cruzain (T. cruzi) inhibition without detergent. AID 1476. Potency, µM, for inactives: max response, negative = inhibition, actives largely listed as inhibitors. 2.3% of 200,000 active. purified cruzain, Z-FR-AMC fluorescence, no detergent;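 also: plate controls were enzyme without inhibitor for no effect and buffer without enzyme for full effect; nearly all actives have a fitted effect of over 40% in size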
Target sequence (P25779 123-467 limits assumed): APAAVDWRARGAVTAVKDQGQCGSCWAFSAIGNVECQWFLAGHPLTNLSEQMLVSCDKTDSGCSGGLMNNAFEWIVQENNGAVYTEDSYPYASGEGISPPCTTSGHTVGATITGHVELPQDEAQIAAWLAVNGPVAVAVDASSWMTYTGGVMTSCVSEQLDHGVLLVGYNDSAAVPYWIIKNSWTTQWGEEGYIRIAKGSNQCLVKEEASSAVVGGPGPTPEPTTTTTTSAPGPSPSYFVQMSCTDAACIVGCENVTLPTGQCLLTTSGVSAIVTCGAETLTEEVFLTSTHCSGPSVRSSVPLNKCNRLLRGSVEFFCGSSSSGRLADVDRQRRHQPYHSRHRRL
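Detergent-free condition (0.00005% Triton X-100) in acetate buffer pH 5.5 with DTT. 1.5 nM enzyme and compound were pre-mixed 15 min, then 2 uM Z-FR-AMC substrate added; reaction progress from fluorescence change between first and third reads (60 s).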
Cruzain inh Det: blocks cruzain activity in presence of Triton detergent. Potency, µM, for the others: max response, negative = inhibition, most hits filed as inhibitors. 0.43% of 200,000 active. purified cruzain, Z-FR-AMC fluorescence, 0.01% Triton;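 also: plate controls were neutral wells for no effect and buffer without enzyme for full effect; nearly all actives have a fitted effect of over 40% in size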
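Sodium acetate buffer (100 mM, pH 5.5) containing 5 mM DTT and 0.01% Triton X-100 hosted 1.5 nM cruzain and test compound for 15 min at room temperature. Cleavage of 2 uM Z-FR-AMC was then tracked by fluorescence.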
* hit, by the source's call; ? = inconclusive. An excerpt weighted towards active compounds, which were near 2.4% of everything screened. Calls follow the shape of the dose curve; as a rule, active = well fitted curve in the direction sought with a large enough effect; inconclusive = small, poorly fitted or top-dose-only effect, or another doubt; inactive = no such curve, though single readings can be large; an effect the other way counts as inactive or inconclusive. Potency is read from the fitted curve at half-maximal effect.

SMILES	Cruzain inh noDet	Cruzain inh Det
CCSc1n[nH]c2nc3c(c(=O)n12)C1(CCCC1)Cc1ccccc1-3	?	2.4%
CC(=O)c1cccc(NC(=O)C2CCN(S(=O)(=O)c3ccc4[nH]c(=O)ccc4c3)CC2)c1	-2.6%	-3.7%
COC(=O)[C@@]1(Cc2ccc(OC)cc2)[C@H]2c3cc(C(=O)N(C)C)n(CCc4ccccn4)c3C[C@H]2CN1C(=O)c1ccccc1	?	0.2%
CCOc1ccc(C(=O)Nc2cc(-c3nc4ccccc4s3)ccc2OC)cc1	5.9%	-0.1%
O=C(c1ccco1)N1CCN(c2nc3ccccc3n3nnnc23)CC1	-15.9%	-2.3%
CCN(CC)c1ccc(NC(=O)/C=C/c2cc(Br)ccc2OC)cc1	25.1µM*	-3.6%
O=C(COc1ccc(Cl)cc1)Nc1nnc(-c2ccc3c(c2)CCCC3)o1	7.94µM*	1.2%
CCN(CC)C(=S)SCC(=O)Nc1nc(-c2ccccc2)c(-c2ccccc2)o1	31.6µM*	-1.7%
Cc1cnc(Nc2nc3ccccc3o2)nc1C(=O)Nc1cccc(C(F)(F)F)c1	-6.3%	-2.4%
O=C(COc1ccc(Cl)cc1Cl)N(c1ccccn1)C1CCCCC1	-16.1%	-3.8%
COc1ccc(NC(=O)c2ccc3nc(-c4ccccc4)c(-c4ccccc4)nc3c2)c(OC)c1	-19.1%	1.6%
c1coc(C2Nc3cccc4cccc(c34)N2)c1	7.94µM*	-10.6%
Cc1c(C)n(Cc2ccccc2)c2ccc(C(=O)NCc3ccccc3F)cc12	?	0.8%
NS(=O)(=O)c1ccc(CCNC(=O)[C@@H]2CCCN2S(=O)(=O)c2ccccc2F)cc1	3.1%	0.1%
CCOc1ccc(/C=N/NC(=S)Nc2c(C)cccc2C)cc1	-1.0%	-6.6%
CCOC(=O)c1c(-c2ccccc2)oc2ccc(OCc3cccc(Br)c3)cc12	10µM*	-5.7%
CNC(=S)N/N=C/c1ccc(OCC(=O)Nc2c(C)cc(C)cc2C)c(OC)c1	4.1%	-6.4%
COc1ccc2cc3cc(C(=O)NCc4ccc5c(c4)OCO5)oc3nc2c1	-17.1%	-9.2%
CCOC(=O)N/N=C/c1ccccc1-c1cc(OC)ccc1OC	-6.0%	0.5%
Cc1cc(C)cc(NC(=O)CCc2c(C)nn(-c3ccc(N4CCCC4)nn3)c2C)c1	23.1%	-2.7%
Cc1noc(C)c1S(=O)(=O)Nc1ccc(C(=O)N2CCCCC2)cc1	2.9%	-2.2%
COc1cc2c(cc1NC(=S)Nc1cccc3ccccc13)oc1ccccc12	10µM*	-7.8%
CCOc1cc(/C=N/NC(N)=O)cc(Br)c1OCC(=O)Nc1cccc2ccccc12	6.31µM*	-3.2%
CCC(=O)Nc1ccc(NC(=O)CSc2nc3cc4c(cc3cc2C)CCC4)cc1	25.1µM*	5.7%
COc1ccc(CN(C(=O)CN2C(=O)c3ccccc3S2(=O)=O)C(C(=O)NCC2CCCO2)c2ccncc2)cc1 (configuration not stated)	16.3%	-2.6%
SMILES	Cruzain inh noDet	Cruzain inh Det
O=C(CN1C(=O)c2ccccc2C1=O)Nc1ccccc1C(=O)NC1CCCCCC1	3.1%	-6.9%
O=C(COC(=O)c1ccccc1OCC(=O)Nc1ccc(Br)cc1)Nc1ccccc1	12.6µM*	1.4%
CCOc1ccc(NC(=O)CSc2nnc(NC(=O)Nc3ccccc3)s2)cc1	13.9%	-0.4%
S=C(NCc1ccc2c(c1)OCO2)Nc1ccc(-c2nc3ccccc3[nH]2)cc1	20µM*	-10.9%
CC(C)c1ccc(C2c3c(-c4ccccc4O)n[nH]c3C(=O)N2CCc2ccccc2)cc1 (configuration not stated)	20µM*	-3.8%
C=CCn1c(C)cc(C(=O)COC(=O)C2CC(=O)N(Cc3ccccc3)C2)c1C (configuration not stated)	22.0%	3.3%
CCOC(=O)CC(NC(=O)c1cc2c(=O)n3cccc(C)c3nc2s1)c1ccc(OCC(C)C)c(OC)c1 (configuration not stated)	-7.5%	?
O=C(c1cc([N+](=O)[O-])ccc1N1CCCCC1)N1CCc2ccccc21	5.1%	-9.5%
O=C1C2C3C=CC(C3=C(c3ccccc3)c3ccccc3)C2C(=O)N1CCO (configuration not stated)	?	-8.4%
Cc1ccc(-c2nnc(Nc3ccc(Cl)c(Cl)c3)c3ccccc23)cc1S(=O)(=O)NCCO	14.9%	-2.3%
Cc1cc2cc(CN(Cc3cccs3)C(=S)NCc3ccco3)c(=O)[nH]c2cc1C	?	-5.1%
Cc1ccc2nc(NC(=O)c3ccc(Cl)s3)sc2c1	12.6µM*	0.9%
N/C(Cc1ccc(Cl)cc1)=N\OC(=O)c1cccc2ccccc12	-0.4%	-2.5%
COc1ccc2c(c1)CCc1c(C(=O)Nc3c(C)nn(Cc4ccc(Cl)cc4)c3C)noc1-2	2.0%	-5.4%
O=C(Nc1nnc(-c2ccc(Cl)cc2)o1)NC1CCCCC1	25.1µM*	8.7%
Cn1c(=O)c(-c2ccccc2)nn2c3ccccc3nc12	-19.0%	1.8%
COc1ccc(-n2c(Cc3cccn3C)nnc2SCC(=O)Nc2ccc(C)cc2)cc1	19.0%	-6.3%
Cc1onc(-c2ccccc2Cl)c1C(=O)OCC(=O)c1ccc2c(c1)OCCO2	25.1µM*	-2.9%
Cc1ccccc1Cn1c([N+](=O)[O-])cnc1C	0.1%	-3.2%
NNC(=O)CNC(=O)c1ccc(F)cc1	-12.0%	-0.8%
COC(=O)c1c(NC(=O)CN2C(=O)NC3(CCc4ccccc4C3)C2=O)sc2c1CCCCC2 (configuration not stated)	12.6µM*	-4.4%
COc1cc(OC)c(NC(=O)N2CC=C(c3c[nH]c4ccccc34)CC2)cc1Cl	20µM*	-9.2%
COc1cccc(NC(=O)COC(=O)c2c(-c3ccccc3)noc2C)c1	0.3%	-3.7%
CC(C)(C)c1ccc(C(=O)NC(Cc2c[nH]c3ccccc23)C(=O)OCC(=O)c2ccc(Cl)cc2)cc1 (configuration not stated)	25.1µM*	-3.8%
COc1ccc(/C=C/C(=O)C(C(N)=O)=C2SCCS2)cc1	7.2%	-5.8%
SMILES	Cruzain inh noDet	Cruzain inh Det
OCCN(CCO)c1ncnc2c1sc1nc(N3CCOCC3)c3c(c12)CCCC3	?	-11.3%
CSCC[C@H](C=O)NC(=O)[C@H](CC(C)C)NC(=O)[C@H](CC(C)C)NC(C)=O	0.0025µM*	0.0028µM*
Cc1ccccc1NC(=O)c1ccc(Nc2c([N+](=O)[O-])cc([N+](=O)[O-])c3ccccc23)cc1	31.6µM*	-5.8%
CCOC(=O)COc1nc(N(C)C)nc(N(C)C)n1	4.1%	12.1%
Nc1ccc(Nc2ccccc2N)cc1	25.1µM*	-9.1%
O=C(CCc1ccccc1)Nc1ccc(NC(=O)c2ccco2)nc1	-10.5%	-3.2%
C=C(C)Cn1c(SCC(=O)N/N=C/c2c(O)ccc3ccccc23)nc2ccccc2c1=O	15.8µM*	-4.5%
CCCCOc1ccc(CNC(=O)C2CCCN(c3nnc(-n4c(C)ccc4C)s3)C2)cc1 (configuration not stated)	1.6%	-4.6%
O=C(NC1CC1)c1cc(-c2ccccn2)nc2ccccc12	3.8%	-3.8%
COc1ccc(-c2cn3c(n2)sc2cc(C(=O)NC4CCCCCC4)ccc23)cc1	-7.8%	-4.6%
